Results taken from PubChem BioAssay (Tox21).
Values without a mark were called inactive. Records with an inconclusive call do not appear. Where a call stands in place of a potency, no number is given. The source made the active and inactive calls. Unless noted, calls follow the shape of the full dose curve.

Experiments:
[1] = Nuclear factor erythroid 2-related factor 2/antioxidant responsive element (Nrf2/ARE) small molecule agonists: qHTS cell viability counter screen in human keratinocytes (AID 1919968; active = well fitted curve in the direction sought with a large enough effect in the repeat runs; an effect the other way counts as inactive or inconclusive; also: nearly all actives have a fitted effect of over 55% in size)
Method in brief: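 Fluorescence read-out from CellTiter-Fluor after 1 h at 37 C. Wells held HaCaT-derived ARE-luciferase reporter cells (1,500/well) treated 23 h with DMSO-dissolved compounds. Run in the same wells as the luciferase agonist read.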

[2] = Nuclear factor erythroid 2-related factor 2/antioxidant responsive element (Nrf2/ARE) small molecule agonists: luciferase reporter gene qHTS assay in human keratinocytes (AID 1919969); also: nearly all actives have a fitted effect of over 35% in size; also: potency is read from the fitted curve at half-maximal effect
[3] = target: Gonadotropin-releasing hormone receptor (Homo sapiens) (UniProt P30968); assay: Human gonadotropin-releasing hormone receptor (GnRHR) small molecule agonists, calcium flux assay in GnRHR-HEK293 cells (AID 1920063); also: nearly all actives have a fitted effect of over 35% in size
Gonadotropin-releasing hormone receptor (Homo sapiens), sequence (P30968 whole entry, looked up): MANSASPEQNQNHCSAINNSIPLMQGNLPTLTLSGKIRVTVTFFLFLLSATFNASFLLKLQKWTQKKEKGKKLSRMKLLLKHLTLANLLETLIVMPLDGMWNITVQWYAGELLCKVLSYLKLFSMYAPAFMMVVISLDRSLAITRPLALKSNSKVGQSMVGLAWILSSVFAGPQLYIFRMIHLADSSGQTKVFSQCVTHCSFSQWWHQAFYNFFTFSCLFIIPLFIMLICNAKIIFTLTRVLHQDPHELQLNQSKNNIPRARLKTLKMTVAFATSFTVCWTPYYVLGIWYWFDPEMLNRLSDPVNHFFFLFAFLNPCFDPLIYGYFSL
Method in brief: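 Calcium-dye fluorescence, Ex/Em=480/540, recorded every 1 sec over 3 min after compound addition to GnRHR-HEK293 cells. Cells had been seeded 18 hours earlier and dye-loaded for 1 hour at 37 C. Fifteen concentrations, triplicates.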

[4] = target: KiSS-1 receptor (Homo sapiens) (UniProt Q969F8); assay: Human kisspeptin (KISS1R) small molecule agonists, calcium flux assay in KISS1R-HEK293 cells (AID 1920064; active = well fitted curve in the direction sought with a large enough effect in the repeat runs; an effect the other way counts as inactive or inconclusive)
KiSS-1 receptor (Homo sapiens), sequence (Q969F8 whole entry, looked up): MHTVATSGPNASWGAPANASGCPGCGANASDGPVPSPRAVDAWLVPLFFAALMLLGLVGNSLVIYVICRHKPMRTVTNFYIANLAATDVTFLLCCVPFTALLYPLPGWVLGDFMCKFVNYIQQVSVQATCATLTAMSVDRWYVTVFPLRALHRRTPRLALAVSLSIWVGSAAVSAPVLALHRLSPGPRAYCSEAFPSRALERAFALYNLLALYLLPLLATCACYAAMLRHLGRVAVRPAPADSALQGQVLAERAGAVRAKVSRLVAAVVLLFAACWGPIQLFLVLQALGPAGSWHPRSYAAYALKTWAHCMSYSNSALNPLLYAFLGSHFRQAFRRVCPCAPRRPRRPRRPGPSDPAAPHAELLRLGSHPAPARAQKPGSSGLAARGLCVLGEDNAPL
Method in brief: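 Calcium flux read-out: kinetic fluorescence at Ex/Em=480/540, 1 s intervals over 3 min, after pin-tool compound addition to dye-loaded KISS1R-HEK293 cells. Fifteen concentrations, triplicates.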

[5] = G protein-coupled receptor (GPCR) small molecule agonists, calcium flux assay: HEK293 wild type cell line counter screen (AID 1920065)
Method in brief: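 Agonist mode; 18 h seeding at 37 C, 1 h dye load at 37 C; compounds pinned from DMSO, ATP as positive control; kinetic fluorescence 480/540 nm, 3 min, 1 s reads; 15 concentrations, triplicate.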

[6] = p53 small molecule agonists, cell-based qHTS assay with human liver microsomes (AID 1963577);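 also: p53 response element beta-lactamase reporter cells with liver microsomes plus NADPH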
Method in brief: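 p53RE-bla cells; 5 h settle, 37 C/5% CO2; cpd + HLM 0.5 mg/mL + NADPH 0.5 mg/mL (final); 16 h 37 C; LiveBLAzer 2 h RT dark; fluorescence readout.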

[7] = p53 small molecule agonists, cell-based qHTS assay with rat liver microsomes (AID 1963578)
Method in brief: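 Rat liver microsome activation: microsomes 0.5 mg/mL, NADPH 0.5 mg/mL final; p53RE-bla cells, 16 h 37 C; LiveBLAzer readout, 2 h RT dark.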

[8] = p53 small molecule agonists, cell-based qHTS assay with rat liver microsomes: qHTS cell viability counter screen (AID 1963580); also: nearly all actives have a fitted effect of over 45% in size
Method in brief: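 Rat liver microsome (0.5 mg/mL final) and NADPH (0.5 mg/mL final) co-incubation with compounds for 16 h at 37 C on HCT-116 p53RE-bla cells; cytotoxicity taken from intracellular ATP luminescence.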

[9] = p53 small molecule agonists, cell-based qHTS assay (AID 1963582; active = well fitted activation curve with a large enough effect in the signal ratio in the repeat runs, not every such curve was filed as active; the % refers to the signal ratio)
Method in brief: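 Fluorescence intensity read-out of a beta-lactamase reporter under a p53 response element. Cells were exposed to DMSO-dissolved compounds for 16 h at 37 C, then developed with FRET substrate for 2 h at RT.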

[10] = target: 5-hydroxytryptamine receptor 2A (Homo sapiens) (UniProt P28223); assay: 5-hydroxytryptamine receptor 2A (HTR2A) small molecule antagonists, cell-based qHTS assay (AID 1963586); also: nearly all actives have a fitted effect of over 45% in size
5-hydroxytryptamine receptor 2A (Homo sapiens), sequence (P28223 whole entry, looked up): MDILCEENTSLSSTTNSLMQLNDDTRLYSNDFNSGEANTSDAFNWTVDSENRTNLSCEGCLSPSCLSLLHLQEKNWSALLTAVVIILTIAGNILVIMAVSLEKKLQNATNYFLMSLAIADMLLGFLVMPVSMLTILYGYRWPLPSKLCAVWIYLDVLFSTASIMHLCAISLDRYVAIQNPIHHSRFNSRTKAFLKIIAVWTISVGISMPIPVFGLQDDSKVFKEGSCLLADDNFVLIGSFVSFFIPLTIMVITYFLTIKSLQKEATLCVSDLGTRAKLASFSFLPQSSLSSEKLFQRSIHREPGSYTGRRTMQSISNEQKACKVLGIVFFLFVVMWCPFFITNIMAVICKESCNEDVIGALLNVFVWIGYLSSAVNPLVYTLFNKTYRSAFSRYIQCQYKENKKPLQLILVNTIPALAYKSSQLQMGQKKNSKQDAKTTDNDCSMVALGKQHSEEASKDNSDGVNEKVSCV
Method in brief: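 CHO cells stably expressing human HTR2A were plated for 18 h at 37 C, then loaded with calcium dye for 1 h. Compounds were preincubated 5 min at room temperature before DOI (4 nM solution) was added. Kinetic fluorescence was read for 3 min.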

[11] = target: 5-hydroxytryptamine receptor 2A (Homo sapiens) (UniProt P28223); assay: 5-hydroxytryptamine receptor 2A (HTR2A) small molecule agonists, cell-based qHTS assay (AID 1963587); also: nearly all actives have a fitted effect of over 30% in size
Method in brief: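 Kinetic calcium-flux fluorescence (2 min, 1 sec intervals) after compound addition in agonist mode. HTR2A-CHO cells were cultured 18 h, then dye-loaded 1 h at 37 C.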

[12] = target: Muscarinic acetylcholine receptor M1 (Homo sapiens) (UniProt P11229); assay: Cholinergic receptor muscarinic 1 (CHRM1) small molecule antagonists, cell-based qHTS assay (AID 1963588); also: nearly all actives have a fitted effect of over 40% in size
Muscarinic acetylcholine receptor M1 (Homo sapiens), sequence (P11229 whole entry, looked up): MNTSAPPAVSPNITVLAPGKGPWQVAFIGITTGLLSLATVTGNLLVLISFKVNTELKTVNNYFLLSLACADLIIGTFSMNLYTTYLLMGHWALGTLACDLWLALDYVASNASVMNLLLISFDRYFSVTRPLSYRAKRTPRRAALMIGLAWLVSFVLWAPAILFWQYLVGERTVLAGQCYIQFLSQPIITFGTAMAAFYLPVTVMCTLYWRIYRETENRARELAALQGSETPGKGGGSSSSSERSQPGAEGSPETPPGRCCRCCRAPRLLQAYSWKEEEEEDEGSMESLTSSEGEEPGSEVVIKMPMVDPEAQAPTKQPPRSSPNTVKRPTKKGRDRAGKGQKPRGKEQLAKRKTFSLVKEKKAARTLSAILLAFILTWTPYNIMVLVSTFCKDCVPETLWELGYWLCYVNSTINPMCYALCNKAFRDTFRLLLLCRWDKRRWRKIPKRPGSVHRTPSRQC
Method in brief: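 Compounds were tested at 15 concentrations in three independent runs. Dye-loaded CHRM1-CHO cells were exposed 5 min at room temperature before stimulation by acetylcholine added at 50nM. Intracellular calcium was read kinetically on FDSS for 3 min.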

[13] = target: Muscarinic acetylcholine receptor M1 (Homo sapiens) (UniProt P11229); assay: Cholinergic receptor muscarinic 1 (CHRM1) small molecule agonists, cell-based qHTS assay (AID 1963589); also: nearly all actives have a fitted effect of over 35% in size
Method in brief: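 Calcium flux read-out: kinetic fluorescence at 1 sec intervals after pin-tool compound addition to dye-loaded CHRM1-CHO cells (human M1). Agonist mode; 15 concentrations tested in triplicate independent runs.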

[14] = target: Beta-2 adrenergic receptor (Homo sapiens) (UniProt P07550); assay: Adrenergic beta2 receptor (ADRB2) small molecule antagonists, cell-based qHTS assay (AID 1963592); also: series mostly up to about 92 µM; nearly all actives have a fitted effect of over 50% in size
Beta-2 adrenergic receptor (Homo sapiens), sequence (P07550 whole entry, looked up): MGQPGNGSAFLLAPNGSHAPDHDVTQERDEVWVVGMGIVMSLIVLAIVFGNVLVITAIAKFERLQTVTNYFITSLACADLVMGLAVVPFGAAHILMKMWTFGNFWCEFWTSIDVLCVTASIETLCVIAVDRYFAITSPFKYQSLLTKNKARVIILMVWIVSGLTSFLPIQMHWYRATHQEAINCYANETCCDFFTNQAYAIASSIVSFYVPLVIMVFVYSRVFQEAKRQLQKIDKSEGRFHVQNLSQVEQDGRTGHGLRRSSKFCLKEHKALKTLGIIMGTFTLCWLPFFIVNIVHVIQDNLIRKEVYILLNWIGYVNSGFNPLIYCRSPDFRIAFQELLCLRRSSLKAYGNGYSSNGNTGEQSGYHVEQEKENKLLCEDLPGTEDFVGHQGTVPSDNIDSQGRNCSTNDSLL
Method in brief: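 Assay format: CHO-ADRB2 cells, 18-20hr seeding at 37C/5% CO2, then compound plus 1nM isoproterenol agonist mix for 0.5hr RT. Homogeneous time-resolved fluorescence cAMP detection after 1hr, expressed as 665/615 nm ratio.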

[15] = target: D(2) dopamine receptor (Homo sapiens) (UniProt P14416); assay: Dopamine D2 receptor (DRD2) small molecule agonists, cell-based qHTS assay (AID 1963594); also: nearly all actives have a fitted effect of over 35% in size
D(2) dopamine receptor (Homo sapiens), sequence (P14416 whole entry, looked up): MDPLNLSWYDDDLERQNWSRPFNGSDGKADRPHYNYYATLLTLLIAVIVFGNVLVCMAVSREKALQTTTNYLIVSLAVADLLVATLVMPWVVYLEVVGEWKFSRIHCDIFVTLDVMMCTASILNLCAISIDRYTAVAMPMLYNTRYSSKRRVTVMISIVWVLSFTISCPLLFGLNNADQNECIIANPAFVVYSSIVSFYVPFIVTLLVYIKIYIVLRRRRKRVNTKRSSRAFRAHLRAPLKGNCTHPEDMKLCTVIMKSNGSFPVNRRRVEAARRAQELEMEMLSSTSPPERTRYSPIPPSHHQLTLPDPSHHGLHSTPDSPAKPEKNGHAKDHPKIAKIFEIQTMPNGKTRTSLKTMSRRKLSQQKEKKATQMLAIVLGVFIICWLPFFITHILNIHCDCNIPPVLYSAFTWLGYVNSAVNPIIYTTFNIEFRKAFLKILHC
Method in brief: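 cAMP accumulation in DRD2-HEK293 cells measured by HTRF after 1 h detection; compounds added 10 min before NKH477 (200nM […]) forskolin-analogue stimulation, 30 min at room temperature, with Ro20-1724 present at 0.1 mM final.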

[16] = target: D(2) dopamine receptor (Homo sapiens) (UniProt P14416); assay: Dopamine D2 receptor (DRD2) small molecule antagonists, cell-based qHTS assay (AID 1963595; active = well fitted inhibition curve with a large enough effect in the signal ratio in the repeat runs, with a control signal flat; the % refers to the signal ratio)
Method in brief: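 HTRF cAMP read-out at 665 and 620 nm emission (340 nm excitation). Antagonist mode: compounds were tested against 12 nM quinpirole in DRD2-HEK293 cells, with 200 nM NKH477 raising cAMP and 0.1 mM Ro20-1724 blocking its breakdown.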

[17] = p53 small molecule agonists, cell-based qHTS assay: qHTS cell viability counter screen (AID 1963581); also: nearly all actives have a fitted effect of over 45% in size
Method in brief: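 Cytotoxicity read-out: ATP-based luminescence (CellTiter-Glo, 30 min RT) measured in the same wells as the p53 reporter assay, HCT-116 p53RE-bla cells, 16 h compound exposure at 37 C.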

[18] = cAMP Responsive Elements (CRE) small molecule agonists, cell-based qHTS assay (AID 1963590)
Method in brief: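 Beta-lactamase reporter readout: LiveBLAzer B/G FRET substrate, 2 h at room temperature, added after 3 h compound treatment of CRE-bla HEK 293T cells at 37 C/5% CO2.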

[19] = cAMP Responsive Elements (CRE) small molecule antagonists, cell-based qHTS assay (AID 1963591; active = well fitted inhibition curve with a large enough effect in the signal ratio in the repeat runs, not every such curve was filed as active; the % refers to the signal ratio)
Method in brief: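 HEK293T CRE-bla; 18 h preincubation; compound pin-transfer; NKH477 0.25 uM final, 3 h, 37 C; LiveBLAzer FRET substrate 2 h RT.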

[20] = target: Beta-2 adrenergic receptor (Homo sapiens) (UniProt P07550); assay: Adrenergic beta2 receptor (ADRB2) small molecule agonists, cell-based qHTS assay (AID 1963593);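 also: CHO cells stably overexpressing human ADRB2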
Method in brief: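 CHO cells stably over-expressing ADRB2 were plated overnight at 37C, then dosed with compounds plus a stimulation mix containing 100uM IBMX and 25uM Ro-20-1724 for 0.5hr at room temperature. cAMP was measured by HTRF competition, 1hr.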

SMILES | Potency [1] | Potency [2] | Potency [3] | outcome [4] | outcome [5] | Potency [6] | Potency [7] | Potency [8] | Potency [9] | Potency [10] | Potency [11] | Potency [12] | Potency [13] | Potency [14] | Potency [15] | Potency [16] | Potency [17] | Potency [18] | Potency [19] | Potency [20]
CC(C)(O)c1ccc(CNC(=O)c2cccnc2Oc2ccc(F)cc2)cc1 | inactive | inactive | inactive | inactive | inactive | inactive | inactive | inactive | inactive | inactive | inactive | inactive | inactive | inactive | inactive | inactive |  |  |  | 
COS(=O)(=O)C(F)(F)F | inactive | 71.7 µM (active) | inactive | inactive | inactive | inactive | inactive |  | inactive | inactive | inactive |  | inactive | inactive | inactive |  | inactive | inactive | inactive | 
CCCCCCCCOC(C)=O | inactive | inactive | inactive | inactive | inactive | inactive | inactive |  | inactive | inactive | inactive | inactive | inactive | inactive | inactive | inactive | inactive | inactive | inactive | 
CC(=O)Oc1cc(C(C)C)c(OCCN(C)C)cc1C | inactive | inactive | inactive | inactive | inactive | inactive | inactive | inactive |  | inactive | inactive | inactive | inactive | inactive | inactive | inactive |  | inactive | inactive | 
CCCCCC(C)N (stereo not given) | inactive | inactive | inactive | inactive | inactive | inactive |  | inactive | inactive | inactive | inactive | inactive | inactive | inactive | inactive | inactive | inactive | inactive | inactive | 
C=C(C)C(=O)OCCN(CC)CC | inactive | inactive | inactive | inactive | inactive | inactive | inactive | inactive | inactive |  |  | inactive | inactive | inactive |  | inactive |  | inactive | inactive | 
O=C(O)CCCC[P+](c1ccccc1)(c1ccccc1)c1ccccc1 | inactive | inactive | inactive | inactive | inactive | inactive | inactive |  | inactive | inactive | inactive | inactive | inactive |  | inactive |  | inactive |  | inactive | inactive
C=CCCCCCCCCC=O | inactive | inactive | inactive | inactive | inactive | inactive | inactive | inactive | inactive |  | inactive | inactive | inactive | inactive | inactive |  |  |  |  | 
C=CCOc1nc(OCC=C)nc(OCC=C)n1 | inactive | inactive | inactive | inactive | inactive | inactive | inactive |  | inactive | inactive | inactive | inactive | inactive | inactive | inactive | inactive | inactive |  | inactive | inactive
CCCCCCCCCC[N+](C)(C)[O-] | inactive | inactive | inactive | inactive | inactive | inactive | inactive |  | inactive | inactive |  |  | inactive | inactive | inactive | inactive | inactive | inactive | inactive | inactive
